ARNT TACC3 PPI = disruptors of ARNT/TACC3 protein interaction, primary screen, biochemical, AlphaScreen, single concentration | 390,000 compounds, 0.66% hits | AlphaScreen His-ARNT PAS-B/GST-TACC3 binding, luminescence; TACC3 fragment carries E629A point mutation | AID 623870, 2012 | inhibition, % at 9.99 µM | Transforming acidic coiled-coil-containing protein 3 (Homo sapiens), Q9Y6A5;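 active means mean inhibition of replicates at least 50% and at least half of replicates each reaching 50%; inconclusive means half or more replicates reach 50% but mean below 50%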;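 further: 0% = complete ARNT plus TACC3 wells and 100% = ARNT alone without TACC3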
HIF activator = HIF pathway transcriptional activators, primary screen, cell-based, U2OS HRE-luciferase, luminescence; U2OS HRE-luciferase reporter; normalized: DMSO 0%, desferrioxamine 100%; activation, % at 7.5 µM (by protocol); 300,000 compounds, 0.32% hits; AID 1910, 2009;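 active means mean activation of at least 10% of the iron chelator positive control signal, with at least half of replicates also reaching 10%; inconclusive means mean and replicate majority disagree about reaching 10%; inactive means mean and most replicates under 10%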
HSF1 activator = HSF-1 activators, primary screen, NIH3T3-HGL cells, MG132 stress, luminescence, single point. activation, % at 9 µM. 300,000 compounds, 1.7% hits. NIH3T3-HGL HSF-1 luciferase reporter, 8 h; 100% = twice DMSO control signal;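 active means mean replicate activation of at least 50% with a set share of replicates each reaching 50%; inconclusive means only one of those two conditions met; inactive means mean below 50% and too few replicates reaching it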;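 further: 0% = median of the neutral control wells and 100% = twice that signal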
HSP90 refold inh = HSP90 inhibitors, primary screen, cell lysate, luminescence; Rabbit reticulocyte lysate, luciferase refolding luminescence, 3 h; inhibition, % at 5.6 µM; 290,000 compounds, 0.91% hits;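 active means inhibition above the screen-wide mean plus 3 SD, computed separately per campaign, cut at about 16% in these data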;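 further: 0% = DMSO wells and 100% = 60 µM geldanamycin wells; inhibitors lower the luminescence because luciferase stays unfolded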
HSF1 inhib = HSF1 inhibitors in luciferase reporter cells, primary screen, cell-based, NIH3T3, luminescence | NIH3T3-HGL HSE-luciferase, MG132-induced, luminescence 8 h; stronger effect = lower value | activity change, negative = inhibition, % at 7.5 µM (by protocol) | 300,000 compounds, 0.77% hits;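 active means more than half of replicate wells show activity change below -50%, luminescence cut by over half; inconclusive means some wells, but at most half, below -50%; inactive means no replicate well below -50%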;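 further: luciferase reports HSF-1 transcriptional activity via heat shock element; 0% = median of DMSO wells and -100% = zero luminescence signal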
An asterisk follows results filed as active; u = inconclusive; x = no result given; + = active, no number. This is a sample that favours compounds with a hit; in the whole collection about 3.1% have one here.

SMILES | ARNT TACC3 PPI | HIF activator | HSF1 activator | HSP90 refold inh | HSF1 inhib
COc1ccc(C2=NN(C(=O)CN3CCCC3)C(c3ccc(OC)cc3)C2)cc1 (stereo not given) | x | 1 | 55* | -1 | 33
COCC(=O)Nc1ccc2c(c1)C(=O)N(C)C[C@H](OC)[C@H](C)CN[C@@H](C)CO2 | -21 | x | x | x | x
Fc1cccc(Cl)c1/C=C/c1cnc2ccccc2n1 | 15 | 2 | -30 | 17* | -30
CC(C)n1cc(/C=C2/NC(=O)NC2=O)c2ccccc21 | -11 | -1 | 10 | 10 | 10
C#CCOc1ccc(C2C3=C(CC(C)(C)CC3=O)N(CC(=O)O)C3=C2C(=O)CC(C)(C)C3)cc1OC | 7 | -34 | 60* | 2 | 31
O=C(N[C@H]1CC[C@H](CCNS(=O)(=O)c2cccc(Cl)c2)O[C@@H]1CO)c1ccncc1 | -39 | x | x | x | x
O=C(CSc1ccc(Br)cc1)Nc1ccccc1N1CCOCC1 | -5 | 0 | -82 | 1 | -77*
C[C@@H](NC(=O)C[C@@H]1C[C@H]2c3cc(NC(=O)CC4CC4)ccc3O[C@H]2[C@@H](CO)O1)c1ccccc1 | -4 | x | x | x | x
O=C(N/N=C/c1ccc(Cl)c([N+](=O)[O-])c1)c1cc(-c2ccccc2)nc2ccccc12 | 4 | 1 | 128* | 0 | 60
O=C(COc1ccc(F)cc1Cl)Nc1nc(-c2ccccn2)cs1 | 48* | -15 | -54 | x | -42
Cc1c(C)c2c(OCC(=O)N3CCC(C(=O)O)CC3)cc3c(c2oc1=O)CCC(C)(C)O3 | 45* | 0 | -6 | -5 | -3
Cc1ccc(S(=O)(=O)NCC[C@@H]2CC[C@H](NC(=O)Nc3ccccc3F)[C@H](CO)O2)cc1 | -8 | x | x | x | x
COc1cccc(C(=O)NC2CCCC2)c1 | -6 | 3 | 70* | -4 | 25
COc1cc(N)c2ncccc2c1Br | 107* | x | x | x | x
C[C@H](CO)N1C[C@H](C)[C@H](CN(C)Cc2ccc(Cl)c(Cl)c2)Oc2ccc(NS(=O)(=O)c3ccccc3)cc2C1=O | -4 | x | x | x | x
Cc1ccc(O)c(-c2cc(C(=O)Nc3cccnc3)[nH]n2)c1 | 6 | 3 | -26 | 1 | -8
NC(=O)c1ccccc1NC(=O)Nc1cccc(Cl)c1Cl | 0 | -1 | 77* | 0 | 46
Cc1nc(-c2ccc(NC(=O)Cc3ccccc3)cc2)cs1 | 7 | -22 | 57* | -2 | 29
Cn1c(-c2ccccc2)cnc1SCC(=O)N1CCCc2ccccc21 | 23 | 1 | 67* | 1 | 17
Nc1nc(C(=O)N2CCOCC2)nn1S(=O)(=O)c1ccc(Cl)cc1 | 0 | 1 | 15 | 2 | -1
O=C(C[C@@H]1CC[C@@H](NC(=O)c2cccc(F)c2)[C@@H](CO)O1)NCc1ccc(Oc2ccccc2)cc1 | -9 | x | x | x | x
O=C(CN1C(=O)NC2NC(=O)NC21)N/N=C/c1ccccc1F (stereo not given) | x | 0 | -5 | -6 | -7
C/C(=N\NC(=O)c1ccccc1C)c1cccc([N+](=O)[O-])c1 | 14 | 1 | -34 | 0 | -17
Nc1ccc(S(=O)(=O)NCc2ccccn2)cc1 | 0 | 0 | 5 | 0 | 0
CN1CCN(C(=O)C[C@@H]2CC[C@H]3[C@@H](COC[C@@H](O)CN3CC3CC3)O2)CC1 | -6 | x | x | x | x
SMILES | ARNT TACC3 PPI | HIF activator | HSF1 activator | HSP90 refold inh | HSF1 inhib
CO[C@@H](C(=O)N(C)C[C@@H]1OCc2ccccc2-c2c(n(C)c3ccccc23)C(=O)N([C@@H](C)CO)C[C@@H]1C)c1ccccc1 | 1 | x | x | x | x
Cc1cc(C)cc(NC(=O)C2CCCN(c3ncccn3)C2)c1 (stereo not given) | 13 | 0 | 3 | -4 | -5
C[C@@H]1CN([C@H](C)CO)C(=O)c2cc(NC(=O)Cc3ccccc3)ccc2O[C@@H](C)CCCCO[C@H]1CN(C)C(=O)Nc1cccc2ccccc12 | -2 | x | x | x | x
Cc1ccc(/C=C2/C(=O)ON=C2c2ccccc2)o1 | -3 | 2 | 86* | 1 | 34
Cc1ccc(NC(=O)c2ccc(OC(=O)COc3cccc(Cl)c3)cc2)cc1 | -4 | 3 | 16 | 6 | 10
Cc1[nH]c2ccccc2c1C(=O)/C=C/c1ccccc1Cl | -5 | 4 | 113* | -9 | 84
O=c1cc(COc2ccc(Cl)c(Cl)c2)nc2sccn12 | -1 | 1 | 57* | 3 | 35
COc1cccc(N2CCN(S(=O)(=O)c3ccc(-c4coc(C)n4)cc3)CC2)c1 | -1 | 0 | 73* | -1 | 28
COc1ccc(-c2nc(-c3ccccn3)no2)cc1 | 8 | -4 | -80 | 94* | -78*
OC(CNCc1ccccn1)c1ccccc1 (stereo not given) | 48* | 0 | -1 | 2 | -2
COc1cc(SC)ccc1C(=O)Nc1cccc(C)n1 | -8 | 2 | 34 | 0 | 23
O=C(N/N=C/c1ccncc1)c1cc2ccccc2cc1O | 13 | 2 | 312* | -1 | 240
CC(C)CC#Cc1ccc2c(c1)O[C@H](CN(C)C(=O)Cc1cccnc1)[C@@H](C)CN([C@H](C)CO)S2(=O)=O | 1 | x | x | x | x
C[C@@H]1CN([C@H](C)CO)C(=O)c2cccc(NC(=O)Nc3ccccc3)c2O[C@H]1CN(C)C(=O)NC1CCCCC1 | 5 | x | x | x | x
CCC(=O)N1CCN(c2ccc(NC(=O)COc3ccc(C)cc3C)cc2)CC1 | -2 | 1 | 110* | 6 | 97
CCCCn1c(N)c(N(CCC(C)C)C(=O)COC(=O)c2ccc([N+](=O)[O-])s2)c(=O)[nH]c1=O | 14 | x | x | x | x
COc1ccccc1CNc1nc(=S)[nH]c2cc(OC)c(OC)cc12 | 53* | -12 | 24 | -2 | -7
O=C(NC(c1ccccc1)c1ccccc1)c1cccc(S(=O)(=O)NCc2ccccc2)c1 | + | 0 | -8 | 1 | 4
Cc1cc2[nH]c(=O)cc(-c3ccccc3)n2n1 | 35 | 0 | 16 | 3 | 2
CC1Cc2nc(SCC(=O)Nc3ccc4c(c3)OCO4)n(Cc3ccccc3)c(=O)c2S1 (stereo not given) | 9 | 1 | 78* | -4 | 55
CC(C)[C@H](Nc1nc(-c2ccccc2)nc2c1oc1ccccc12)C(=O)O | 2 | 0 | -65 | -2 | -55*
Cc1cc(/C=N/n2c(COc3ccccc3C)nc3ccccc3c2=O)c(O)c([N+](=O)[O-])c1 | 7 | 7 | -23 | 3 | 1
c1ccc(Cn2nnnc2C(c2cccs2)N2CCCCCC2)cc1 (stereo not given) | -3 | 0 | 22 | 0 | 0
Cc1noc(C)c1NC(=O)Nc1cccc2c1O[C@@H](CN(C)CC1CCCCC1)[C@@H](C)CN([C@H](C)CO)C2=O | -5 | x | x | x | x
COc1ccc2c(COC(=O)CCS(=O)(=O)c3ccccc3)cc(=O)oc2c1 | -1 | 0 | -22 | 0 | 2
COc1cccc(NC(=O)C2CCN(S(=O)(=O)c3ccc4c(c3)OCCO4)CC2)c1 | 1 | 0 | -4 | 4 | 1

Bioassay records: PubChem, several laboratories
